The nature of this experiment: supercomplex reporter luminescence per Hoechst cell count – Hoechst nuclei count (AID 1645838).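 As to all read-outs here: control cybrid cells.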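 As to z-score: higher means more mitochondrial supercomplex formation.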 As to conditions: Cells, luminescence/Hoechst cell count ratio; for z-score: stronger effect = higher value; for cell count: measured here: cell number, Hoechst nuclei count.
The mark [1] stands for this setting: library stock concentration (final well concentration not given) 46 uM.
Setting [2] is: library stock concentration (final well concentration not given) 278 uM.
The mark [3] stands for this setting: library stock concentration (final well concentration not given) 1.67 mM.
Setting [4] is: library stock concentration (final well concentration not given) 10 mM.
Where [5] appears, read: library stock concentration (final well concentration not given) 80 uM.
Setting [6] is: library stock concentration (final well concentration not given) 400 uM.
Where [7] appears, read: library stock concentration (final well concentration not given) 2 mM.

About 100 (5%) of roughly 2,000 compounds were called active. The sample holds actives, similar compounds and a random draw of the others, so the mix is not that of the screen. Rule as the data show it: active = z-score above about 2; inactive = the rest.

In the case of `O=C1NC(=O)/C(=C/c2ccc3nccnc3c2)S1`, the z-score was 0.662 (inactive) and the cell count was 4050.
Regarding `CCCCCCCCCCC(=O)O`, the z-score by setting is: under setting [1], -0.0477 (inactive); under setting [2], 0.267 (inactive); under setting [3], -0.0647 (inactive); under setting [4], 0.212 (inactive). Also, the cell count by setting is: under setting [1], 6640; under setting [2], 6810; under setting [3], 6810; under setting [4], 6380.
Consider `CCCCCCCCCCCCCCCC(=O)O`, for which the z-score is -0.762 (inactive) and the cell count came out at 5780.
For `CC(C)(CCCCCCCCCCC(C)(C)CC(=O)O)CC(=O)O` the same measures were 2.9 (active) and 5040.
In the case of `COC1C(N(C)C(=O)c2ccccc2)C[C@@H]2O[C@]1(C)n1c3ccccc3c3c4c(c5c6ccccc6n2c5c31)C(=O)NC4` (some centres undefined), the outcome by setting is: (library stock 2 mM) “inactive; censored for cell count”; (library stock 10 mM) “inactive; censored for cell count”. In addition, the z-score under setting [5] was 0.298 (inactive) and the z-score under setting [6] is 1.12 (inactive). Further, the cell count reads like this: under setting [5], 5280; under setting [6], 4120.
For `CCOC(=O)c1c(Cc2cccc(Cl)c2)[nH]c2c1cc(O)c1ccccc12`, the z-score was 0.267 (inactive) and the cell count was 5070.
On to `CCCCC(C)(O)C/C=C/[C@H]1[C@H](O)CC(=O)[C@H]1CCCCCCC(=O)OC` (some centres undefined), for which the z-score was -0.356 (inactive) and the cell count was 5650.
`NC(=O)c1cccc(-c2cccc(OC(=O)NCCCCCCc3ccccc3)c2)c1`: the z-score is 0.191 (inactive) and the cell count is 4760.
For `CC(C)NCC(O)c1ccc(O)c(O)c1` (centres undefined), the z-score under setting [1] was 0.406 (inactive), the z-score under setting [2] is 0.956 (inactive), the z-score under setting [3] was 0.578 (inactive) and the z-score under setting [4] is 1.22 (inactive). The cell count is, setting by setting: under setting [1], 6420; under setting [2], 6030; under setting [3], 6690; under setting [4], 6300.
With `OCc1cc(C(O)CNCCCCCCOCCCCc2ccccc2)ccc1O` (centres undefined), the z-score is 1.97 (active) under setting [5], 1.87 (inactive) under setting [6], 1.36 (inactive) under setting [7] and 1.79 (inactive) under setting [4]. For the same compound, the cell count is, setting by setting: under setting [5], 4600; under setting [6], 4730; under setting [7], 4660; under setting [4], 3230.
Turning to `COc1cc(C2c3cc4c(cc3C(O)[C@H]3COC(=O)[C@@H]23)OCO4)cc(OC)c1OC` (some centres undefined), the outcome (library stock 2 mM) was “inactive; censored for cell count” and the outcome (library stock 10 mM) is “inactive; censored for cell count”. The z-score runs as follows: under setting [5], -0.602 (inactive); under setting [6], -0.324 (inactive). Besides, the cell count under setting [5] was determined as 5600 and the cell count under setting [6] is 3990.
Turning to `O=C(O)CCC/C=C\C[C@@H]1[C@@H](/C=C/C(=O)CCc2ccccc2)[C@H](O)C[C@@H]1O`, the z-score was 0.328 (inactive) and the cell count stood at 4980.
For `CCCCC[C@H](O)/C=C/[C@H]1C=CC(=O)[C@@H]1C/C=C\CCCC(=O)O` the same measures were 0.972 (inactive) and 5050.
In the case of `Oc1ccc(C=NN(Cc2ccccc2)Cc2ccccc2)cc1`, the z-score runs as follows: under setting [5], 0.58 (inactive); under setting [6], 0.621 (inactive); under setting [7], 0.515 (inactive); under setting [4], 1.23 (inactive). Also, the cell count under setting [5] stood at 4430, the cell count under setting [6] amounted to 4410, the cell count under setting [7] turned out to be 3940 and the cell count under setting [4] came to 3600.
For `CC1(C)OC2CO[C@@]3(COS(N)(=O)=O)OC(C)(C)OC3C2O1` (some centres undefined), the z-score was 0.166 (inactive) under setting [5], 0.0797 (inactive) under setting [6], 0.165 (inactive) under setting [7] and -0.169 (inactive) under setting [4]. The cell count under setting [5] was determined as 6240, the cell count under setting [6] turned out to be 6200, the cell count under setting [7] was 5750 and the cell count under setting [4] was 5940.
In the case of `CCCCCCCCCCCCCCCCC(=O)NCCO`, the z-score was 0.812 (inactive) and the cell count is 5880.
`CC(N)c1ccc(C(=O)Nc2ccnc3[nH]ccc23)cc1` (centres undefined): the z-score is 0.0935 (inactive) under setting [5], -0.0384 (inactive) under setting [6], -0.229 (inactive) under setting [7] and 0.129 (inactive) under setting [4]. Also, the cell count under setting [5] was found to be 5400, the cell count under setting [6] was 5420, the cell count under setting [7] was 5670 and the cell count under setting [4] is 3470.
For the compound `O=C(Cc1cccc(OC(F)(F)F)c1)Nc1ccc(CCCCc2nnc(NC(=O)Cc3ccccn3)s2)nn1`, the z-score was 1.3 (inactive) under setting [1], 3.8 (active) under setting [2], 4.04 (active) under setting [3] and 4.54 (active) under setting [4]. The cell count reads like this: under setting [1], 5940; under setting [2], 4200; under setting [3], 4190; under setting [4], 3940.
Turning to `NC(=O)c1cnc(NC2CCCCC2N)nc1Nc1cccc(-n2nccn2)c1` (centres undefined), the z-score is -0.155 (inactive) under setting [5], -0.103 (inactive) under setting [6], 0.129 (inactive) under setting [7] and 0.743 (inactive) under setting [4]. In addition, the cell count under setting [5] was 5260, the cell count under setting [6] stood at 4840, the cell count under setting [7] is 5390 and the cell count under setting [4] came to 3000.
In the case of `CCCC[C@H](C)C[C@H](O)/C=C/[C@H]1[C@H](O)CC(=O)[C@@H]1CCCCC(CC(=O)O)OC` (some centres undefined), the z-score is -0.235 (inactive) and the cell count was determined as 5180.
`CC(C)OC(=O)N1CCC(Oc2ncnc3c2cnn3-c2ccc(S(C)(=O)=O)cc2F)CC1`: the z-score under setting [1] was -0.707 (inactive), the z-score under setting [2] is -0.537 (inactive), the z-score under setting [3] was -0.462 (inactive) and the z-score under setting [4] is -0.531 (inactive). The cell count is, setting by setting: under setting [1], 7670; under setting [2], 7400; under setting [3], 7330; under setting [4], 7200.
Consider `CCCCC/C=C\C/C=C\CCCCCCCC(=O)O[C@H](COC(=O)CCCCCCCCCCCCCCC)COP(=O)(O)OCCN`, for which the z-score was -0.42 (inactive) and the cell count was 5090.
For `CC(C)(C)OC(=O)Nc1ccc(-c2cc(C(=O)NCCCCCCC(=O)NO)no2)cc1`, in that order: 4.81 (active) and 3910.
As for `CC(C)(C)CC1NC(C(=O)NC2CCC(O)CC2)C(c2cccc(Cl)c2F)[C@]12C(=O)Nc1cc(Cl)ccc12` (some centres undefined), the z-score reads like this: under setting [1], -0.637 (inactive); under setting [2], -0.742 (inactive); under setting [3], -0.98 (inactive); under setting [4], -1.86 (inactive). The cell count runs as follows: under setting [1], 7790; under setting [2], 7430; under setting [3], 8360; under setting [4], 7510.
Regarding `CC(C)(C)C(O)C=Cc1ccc2c(c1)OCO2` (centres undefined), the z-score was 0.0878 (inactive) under setting [5], 0.509 (inactive) under setting [6], 0.124 (inactive) under setting [7] and 0.138 (inactive) under setting [4]. For the same compound, the cell count by setting is: under setting [5], 5100; under setting [6], 4800; under setting [7], 5050; under setting [4], 5260.

Source of the values: PubChem BioAssay AID1645838 (ICCB-Longwood Screening Facility, Harvard Medical School, 2021).
